Data from PubChem BioAssay (EPA / NIEHS).
Active and inactive are the calls of the source. The calls were made as follows, unless noted: active = hit-call score of the fitted dose curve at least 0.9, where 1 is the maximum; inactive = score below 0.9.

Assays:
[1] = read-out: solute carrier (SLC22A1), SLC22A1 (gene 6580); assay: LTEA_HepaRG_SLC22A1: Life Technologies and Expression Analysis (LTEA) Assay for solute carrier (SLC22A1) using HepaRG (AID 2283524); settings: mRNA level, 48 h; actives raise or lower the signal
Summary of the method: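 HepaRG (human liver line), 48 h dosing in serum-free induction medium; 8 conc., half-log down from 100 uM, 0.5% DMSO vehicle, duplicates. Endpoint: SLC22A1 mRNA, qRT-PCR, housekeeping-normalized; gain/loss fit vs DMSO.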

[2] = read-out: Pyruvate Dehydrogenase Kinase 4 (PDK4), PDK4 (gene 5166); assay: LTEA_HepaRG_PDK4: Life Technologies and Expression Analysis (LTEA) Assay for Pyruvate Dehydrogenase Kinase 4 (PDK4) using HepaRG (AID 2283525); settings: mRNA level, 48 h; actives raise or lower the signal
Summary of the method: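 In this multiplexed human HepaRG expression assay, cells are treated 48 h with test chemicals across an eight-point range starting at 100 uM. PDK4 mRNA changes, normalized to ACTB/GAPDH/POLR2A, are fitted in both directions relative to vehicle.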

[3] = read-out: Nuclear factor erythroid 2-related factor 2 (Homo sapiens) (UniProt Q16236); assay: LTEA_HepaRG_NFE2L2: Life Technologies and Expression Analysis (LTEA) Assay for Nuclear factor erythroid 2-related factor 2 (NFE2L2) Transcription Factor using HepaRG (AID 2283527); settings: mRNA level, 48 h; actives raise or lower the signal;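 also: TaqMan qRT-PCR transcript level normalised to ACTB GAPDH and POLR2A housekeeping genes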
Summary of the method: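 Transcript level of NFE2L2 is the read-out, measured by microfluidic TaqMan qRT-PCR and normalized to three housekeeping genes. Human HepaRG cultures received test chemical for 48 h at up to 100 uM in half-log steps. Gain or loss of signal is fitted relative to 0.5% DMSO.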

[4] = read-out: Signal transducer and activator of transcription 3 (Homo sapiens) (UniProt P40763); assay: LTEA_HepaRG_STAT3: Life Technologies and Expression Analysis (LTEA) Assay for Signal transducer and activator of transcription (STAT3) using HepaRG (AID 2283529); settings: mRNA level, 48 h; actives raise or lower the signal
Summary of the method: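 Read-out is STAT3 mRNA level by qRT-PCR, normalized to three housekeeping genes, in human HepaRG liver cells treated for 48 h. Concentrations ran from 100 uM downward in half-log steps; curves were fitted for gain or loss relative to 0.5% DMSO.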

[5] = read-out: solute carrier (SLCO1B1), SLCO1B1 (gene 10599); assay: LTEA_HepaRG_SLCO1B1: Life Technologies and Expression Analysis (LTEA) Assay for solute carrier (SLCO1B1) using HepaRG (AID 2283530); settings: mRNA level, 48 h; actives raise or lower the signal
Summary of the method: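 Differentiated human HepaRG cells, plated 48 h, switched to serum-free induction medium and exposed in duplicate for 48 h to 8 half-log concentrations (top 100 uM) in 0.5% DMSO. SLCO1B1 mRNA by TaqMan qRT-PCR, normalized to ACTB/GAPDH/POLR2A.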

[6] = read-out: sulfotransferase 2A1 (SULT2A1), SULT2A1 (gene 6822); assay: LTEA_HepaRG_SULT2A1: Life Technologies and Expression Analysis (LTEA) Assay for sulfotransferase 2A1 (SULT2A1) using HepaRG (AID 2283531); settings: mRNA level, 48 h; actives raise or lower the signal
Summary of the method: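 Differentiated human HepaRG cells in serum-free induction medium were exposed for 48 h to eight half-log concentrations (top 100 uM, 0.5% DMSO). SULT2A1 mRNA was measured by qRT-PCR, normalized to ACTB, GAPDH and POLR2A, and fitted bidirectionally against DMSO.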

[7] = read-out: Transforming Growth Factor (TGFA), TGFA (gene 7039); assay: LTEA_HepaRG_TGFA: Life Technologies and Expression Analysis (LTEA) Assay for Transforming Growth Factor (TGFA) using HepaRG (AID 2283532); settings: mRNA level, 48 h; actives raise or lower the signal
Summary of the method: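 HepaRG (human liver line), 48 h exposure, 8 conc. half-log down from 100 uM, 0.5% DMSO vehicle, duplicates; serum-free induction medium. TGFA mRNA by TaqMan qRT-PCR, ACTB/GAPDH/POLR2A normalization; gain/loss fit vs DMSO.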

[8] = read-out: Transforming Growth Factor (TGFB1), TGFB1 (gene 7040); assay: LTEA_HepaRG_TGFB1: Life Technologies and Expression Analysis (LTEA) Assay for Transforming Growth Factor (TGFB1) Transporter using HepaRG (AID 2283533); settings: mRNA level, 48 h; actives raise or lower the signal
Summary of the method: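 Differentiated human HepaRG cells in serum-free induction medium were exposed in duplicate for 48 h to eight concentrations (top 100 uM, half-log steps, 0.5% DMSO). TGFB1 mRNA was quantified by qRT-PCR, normalized to ACTB, GAPDH, POLR2A, and fitted bidirectionally against DMSO.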

[9] = read-out: TIMP1, TIMP1 (gene 7076); assay: LTEA_HepaRG_TIMP1: Life Technologies and Expression Analysis (LTEA) Assay for TIMP1 using HepaRG (AID 2283534); settings: mRNA level, 48 h; actives raise or lower the signal;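 also: TaqMan qRT-PCR signal normalized to ACTB GAPDH and POLR2A housekeeping genes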
Summary of the method: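 Differentiated human HepaRG cells in serum-free induction medium were exposed 48 h to chemicals (8 half-log concentrations, top 100 uM, 0.5% DMSO). TIMP1 mRNA was quantified by TaqMan qRT-PCR, normalized to ACTB/GAPDH/POLR2A; bidirectional fit versus DMSO.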

[10] = read-out: Tumor necrosis factor receptor 1 (TNFRSF1A), TNFRSF1A (gene 7132); assay: LTEA_HepaRG_TNFRSF1A: Life Technologies and Expression Analysis (LTEA) Assay for Tumor necrosis factor receptor 1 (TNFRSF1A) using HepaRG (AID 2283535); settings: mRNA level, 48 h; actives raise or lower the signal
Summary of the method: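 Differentiated human HepaRG cells were exposed in duplicate for 48 h in serum-free induction medium to eight concentrations (top 100 uM, half-log steps, 0.5% DMSO). TNFRSF1A mRNA was quantified by qRT-PCR, normalized to ACTB, GAPDH and POLR2A, then fitted bidirectionally against DMSO.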

[11] = read-out: Thyroid Hormone Responsive (THRSP), THRSP (gene 7069); assay: LTEA_HepaRG_THRSP: Life Technologies and Expression Analysis (LTEA) Assay for Thyroid Hormone Responsive (THRSP) using HepaRG (AID 2283536); settings: mRNA level, 48 h; actives raise or lower the signal
Summary of the method: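 mRNA induction or loss relative to 0.5% DMSO vehicle was fitted bidirectionally across an eight-point curve whose highest exposure was 100 uM. Human HepaRG liver cells received chemicals in duplicate over 48 h before RNA extraction.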

[12] = read-out: UDP glucuronosyltransferase (UGT1A1), UGT1A1 (gene 54658); assay: LTEA_HepaRG_UGT1A1: Life Technologies and Expression Analysis (LTEA) Assay for UDP glucuronosyltransferase (UGT1A1) using HepaRG (AID 2283538); settings: mRNA level, 48 h; actives raise or lower the signal
Summary of the method: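 Readout is UGT1A1 transcript level by qRT-PCR, normalized to three housekeeping genes, after 48 h chemical treatment of HepaRG cells. Concentrations ran from 100 uM down in half-log steps with 0.5% DMSO, and gain or loss relative to DMSO was fitted.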

[13] = read-out: UDP glucuronosyltransferase (UGT1A6), UGT1A6 (gene 54578); assay: LTEA_HepaRG_UGT1A6: Life Technologies and Expression Analysis (LTEA) Assay for UDP glucuronosyltransferase (UGT1A6) using HepaRG (AID 2283539); settings: mRNA level, 48 h; actives raise or lower the signal
Summary of the method: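 Human HepaRG cells were dosed for 48 h in serum-free induction medium with 0.5% DMSO vehicle, eight-point half-log series from 100 uM, in duplicate. UGT1A6 mRNA was measured by qRT-PCR, normalized to ACTB, GAPDH, POLR2A, and fitted bidirectionally against DMSO.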

[14] = read-out: X-box binding protein 1 (XBP1), XBP1 (gene 7494); assay: LTEA_HepaRG_XBP1: Life Technologies and Expression Analysis (LTEA) Assay for X-box binding protein 1 (XBP1) using HepaRG (AID 2283540); settings: mRNA level, 48 h; actives raise or lower the signal
Summary of the method: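 Differentiated human HepaRG cells in serum-free induction medium were exposed in duplicate for 48 h to eight half-log concentrations up to 100 uM in 0.5% DMSO. XBP1 mRNA was quantified by qRT-PCR, normalised to ACTB, GAPDH and POLR2A, with bidirectional fitting against DMSO.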

[15] = LTEA_HepaRG_LDH_cytotoxicity: Cytotoxicity Assessment in the Life Technologies and Expression Analysis (LTEA) Assay (AID 2283563; active = hit-call score of the fitted dose curve at least 0.9, where 1 is the maximum)
Summary of the method: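 Differentiated human HepaRG cells, plated 48 h beforehand, were switched to serum-free induction medium and exposed for 48 h to eight half-log concentrations (top 100 uM) in 0.5% DMSO. LDH was measured in spent medium; activity was fitted relative to DMSO vehicle.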

[16] = read-out: NAD(P)H dehydrogenase [quinone] 1 (NQO1), NQO1 (gene 1728); assay: LTEA_HepaRG_NQO1: Life Technologies and Expression Analysis (LTEA) Assay for NAD(P)H dehydrogenase [quinone] 1 (NQO1) using HepaRG (AID 2283526); settings: mRNA level, 48 h; actives raise or lower the signal
Summary of the method: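 HepaRG, 48 h post-plating → serum-free induction medium → test chemical 48 h (duplicate, 100 uM top, half-log x8, 0.5% DMSO) → RNA isolation → qRT-PCR, ACTB/GAPDH/POLR2A normalization; bidirectional curve fit vs DMSO baseline.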

Measured: AC50

Chain of Signal transducer and activator of transcription 3 (Homo sapiens) (P40763 whole entry, looked up): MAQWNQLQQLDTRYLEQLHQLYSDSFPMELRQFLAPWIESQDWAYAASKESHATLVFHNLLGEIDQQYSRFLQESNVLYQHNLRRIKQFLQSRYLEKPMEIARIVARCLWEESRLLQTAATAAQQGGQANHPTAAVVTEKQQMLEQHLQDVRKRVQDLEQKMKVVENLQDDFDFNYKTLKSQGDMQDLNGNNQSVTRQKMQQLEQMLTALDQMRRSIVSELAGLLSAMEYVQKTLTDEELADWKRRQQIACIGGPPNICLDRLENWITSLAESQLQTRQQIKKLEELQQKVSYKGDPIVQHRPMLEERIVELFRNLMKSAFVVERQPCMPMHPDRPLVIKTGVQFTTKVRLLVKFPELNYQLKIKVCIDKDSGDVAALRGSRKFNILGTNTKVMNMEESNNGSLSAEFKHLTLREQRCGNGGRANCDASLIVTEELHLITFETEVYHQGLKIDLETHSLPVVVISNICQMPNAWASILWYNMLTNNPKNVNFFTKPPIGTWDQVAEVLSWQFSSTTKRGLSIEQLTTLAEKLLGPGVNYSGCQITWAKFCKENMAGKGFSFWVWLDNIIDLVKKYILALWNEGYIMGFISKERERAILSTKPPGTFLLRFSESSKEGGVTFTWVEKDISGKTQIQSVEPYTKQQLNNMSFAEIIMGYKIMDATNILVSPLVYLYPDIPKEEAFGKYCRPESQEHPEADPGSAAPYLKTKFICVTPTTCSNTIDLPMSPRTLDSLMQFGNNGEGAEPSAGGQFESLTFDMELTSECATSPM
Chain of Nuclear factor erythroid 2-related factor 2 (Homo sapiens) (Q16236 whole entry, looked up): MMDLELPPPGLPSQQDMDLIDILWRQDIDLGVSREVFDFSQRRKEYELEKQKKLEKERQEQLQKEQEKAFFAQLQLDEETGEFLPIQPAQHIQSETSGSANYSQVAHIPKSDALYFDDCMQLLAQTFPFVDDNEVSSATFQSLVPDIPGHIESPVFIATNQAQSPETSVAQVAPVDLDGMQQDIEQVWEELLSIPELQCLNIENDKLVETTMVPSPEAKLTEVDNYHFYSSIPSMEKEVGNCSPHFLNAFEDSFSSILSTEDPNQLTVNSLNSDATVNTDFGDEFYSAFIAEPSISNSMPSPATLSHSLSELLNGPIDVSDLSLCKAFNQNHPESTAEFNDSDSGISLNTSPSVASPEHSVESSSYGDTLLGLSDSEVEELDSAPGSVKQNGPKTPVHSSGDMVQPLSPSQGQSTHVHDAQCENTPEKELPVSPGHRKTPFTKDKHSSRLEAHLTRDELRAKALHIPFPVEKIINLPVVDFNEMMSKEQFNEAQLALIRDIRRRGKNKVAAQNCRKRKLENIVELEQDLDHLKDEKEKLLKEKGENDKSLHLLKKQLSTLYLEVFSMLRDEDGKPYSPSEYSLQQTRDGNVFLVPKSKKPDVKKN

CCC(C)Nc1c([N+](=O)[O-])cc(C(C)(C)C)cc1[N+](=O)[O-] (stereo unspecified)
active: [12] 13.1 µM | [14] 73.8 µM
inactive: [1] | [2] | [3] | [4] | [5] | [6] | [7] | [8] | [9] | [10] | [11] | [13] | [15]

C#CCN1C(=O)COc2cc(F)c(N3C(=O)C4=C(CCCC4)C3=O)cc21
inactive: [1] | [2] | [16] | [3] | [4] | [5] | [6] | [7] | [8] | [9] | [10] | [11] | [13] | [14] | [15]
active: [12] 1.95 µM

Clc1ccccc1-c1nnc(-c2ccccc2Cl)nn1
active: [1] 50 µM | [11] 50 µM | [12] 10.7 µM
inactive: [2] | [3] | [4] | [5] | [6] | [7] | [8] | [9] | [10] | [13] | [14] | [15]
